# Assay outcomes as filed in PubChem.
# An excerpt weighted towards active compounds, which were near 2.3% of everything screened.
# MCL1-BIM inh = MCL1-BIM-BH3 interaction inhibition (human) | actives 0.68% (n = 320,000) | GST-MCL1 / FITC-Bim-BH3 fluorescence polarization | inhibition, % at 10.9 µM | AID 2057 | Q07820;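 active means inhibition above the mean inhibition of all tested compounds plus 3 SD, set per campaign, cut at about 40% in these data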;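 further: higher means more loss of mP so more displacement of Bim peptide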
# Bim-Mcl-1 = disrupts Bim peptide binding to human Mcl-1; inhibition, % at 10 µM; Bead-based flow cytometry, Bim peptide-Mcl-1 binding; Q07820; actives 0.1% (n = 190,000); in the data active means inhibition above about 40%
# BCLXL inh = Bcl-xL (human) inhibition; Q07817; GST-Bcl-xL / FITC-Bim BH3 peptide fluorescence polarization; inhibition, % at 10.9 µM; actives 0.7% (n = 320,000);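 active means inhibition above the mean of all tested compounds plus 3 SD, cutoff set per campaign, cut at about 30% in these data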;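 further: inhibitors lower millipolarization by displacing the labeled peptide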
# GLD-1 RNA inh = GLD-1-TGE RNA interaction inhibition (C. elegans); Q17339; purified GLD-1 + fluorescein TGE RNA, fluorescence polarization; inhibition, % at 5.96 µM; actives 0.44% (n = 320,000); AID 2280;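 active means percent inhibition above a per-plate cutoff, the plate mean of test compounds plus 3 SD, cut at about 30% in these data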
# Target sequence (Q17339 whole entry, looked up): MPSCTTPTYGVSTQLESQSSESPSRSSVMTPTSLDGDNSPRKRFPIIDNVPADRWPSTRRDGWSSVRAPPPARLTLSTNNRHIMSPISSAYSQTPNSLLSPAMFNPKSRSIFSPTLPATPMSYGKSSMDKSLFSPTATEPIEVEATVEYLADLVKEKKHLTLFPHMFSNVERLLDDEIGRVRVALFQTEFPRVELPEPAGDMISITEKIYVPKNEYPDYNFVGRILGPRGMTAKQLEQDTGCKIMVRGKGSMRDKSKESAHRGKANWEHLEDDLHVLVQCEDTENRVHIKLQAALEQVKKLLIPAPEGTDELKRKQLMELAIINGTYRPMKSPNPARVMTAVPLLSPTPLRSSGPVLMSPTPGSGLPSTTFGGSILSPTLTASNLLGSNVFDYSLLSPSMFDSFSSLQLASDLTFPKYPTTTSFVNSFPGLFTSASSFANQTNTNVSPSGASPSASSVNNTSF
# Mcl1-Bid inh = Mcl-1/Bid interaction inhibition | TR-FRET Mcl-1/Bid-Dy647 peptide binding, 1536-well | inhibition, % at 21.7 µM | actives 0.97% (n = 220,000) | AID 1021;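 active means compounds that cut the binding signal by more than half at the single screening dose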;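 further: His-tagged Mcl-1 with europium anti-His antibody binding Bid BH3 peptide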
# Mcl1-Noxa inh = Mcl-1/Noxa interaction inhibition; Q07820; TR-FRET Mcl-1/Noxa peptide binding, 2 h; inhibition, % at 21.7 µM; actives 1.5% (n = 220,000); AID 1022;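 active means compounds that cut the protein-peptide binding signal by more than 50% relative to plate controls in a single-dose test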;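 further: His-tagged Mcl-1 with rhodamine Noxa BH3 peptide and terbium anti-His antibody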
# Bcl-xL conf = counter-screen for MCL1 inhibitors: confirmation of human Bcl-xL inhibitors; shares compounds with MCL1-BIM inh; GST-Bcl-xL / FITC-Bim BH3 peptide FP binding; inhibition, % at 10.9 µM; actives 54% (n = 1,700); AID 2166;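 active means inhibition above a cutoff equal to the mean inhibition of all tested compounds plus 3 SD, cut at about 30% in these data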
# MCL1 BIM confirm = MCL1-BIM-BH3 interaction inhibition, confirmation. actives 61% (n = 1,700). inhibition, % at 10.9 µM. GST-MCL1 / FITC-Bim-BH3 fluorescence polarization. shares compounds with MCL1-BIM inh;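 active means inhibition above the average of all tested compounds plus 3 SD, cut at about 40% in these data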
# Numbers stand for hits; n = inactive; x = not tested or not shown; + = active, no number.
SMILES,MCL1-BIM inh,Bim-Mcl-1,BCLXL inh,GLD-1 RNA inh,Mcl1-Bid inh,Mcl1-Noxa inh,Bcl-xL conf,MCL1 BIM confirm
COCCn1c(SCC(=O)Nc2cccc(F)c2)nc2c(c1=O)SCC2,n,x,n,n,x,x,x,x
Cc1cc[n+](-c2[nH]c(=O)sc2/C=N/NC([S-])=Nc2ccccc2)cc1C,163,n,129,131,n,n,104,149
CN(CC(=O)Nc1ccc(Cl)cc1)C(=O)CCc1c[nH]c2ccccc12,n,x,n,n,x,x,x,x
N#CC1=C(N)C(C#N)(C#N)C(c2cccnc2)C2CCCC=C12 (configuration not stated),81,n,84,60,n,n,75,85
Cc1ccc2c(c1)N(CC(=O)NC(C)CCc1ccccc1)C(=O)c1cccnc1O2 (configuration not stated),n,x,n,n,x,x,x,x
Cc1ccc(/C=C/C(=O)NCc2ccccn2)o1,41,n,n,n,n,74,n,51
Cc1ccc(OCC(=O)N/N=C/C=C/c2ccco2)cc1,40,n,n,n,n,n,55,71
CCOC(=O)C1CCCN(C(=O)C2c3ccccc3Oc3ccccc32)C1 (configuration not stated),+,n,+,188.5,n,n,42.0,55.4
O=C(NCc1ccccc1)c1ccc2nc(-c3ccco3)c(-c3ccco3)nc2c1,81,n,46,n,n,102,43,69
Clc1cccc(CON/C=N/c2ncnc3sccc23)c1,n,n,n,n,n,n,x,x
CN(C)c1ccc(N=Cc2ccco2)cc1,n,n,n,n,n,n,x,x
Cc1ccc(CNC(=O)CCCC(=O)c2ccccc2)cc1,n,x,n,n,x,x,x,x
O=C(O)C1CN(c2nc(Cl)ccc2[N+](=O)[O-])C1,n,n,n,n,n,n,x,x
COc1ccc(Nc2nc3[nH]c(=O)cc(O)c3s2)cc1,n,n,n,n,n,n,x,x
CCCOC(=O)C1=C(C)NC2=C(C(=O)C(C(=O)OC)C(C)C2)C1c1ccc(N(CC)CC)cc1 (configuration not stated),n,n,n,n,n,n,x,x
COc1ccc(NC(=O)CC2C(=O)Nc3ccccc3N2CC(=O)N2CCCC2)cc1 (configuration not stated),n,x,n,n,x,x,x,x
O=C(O)CC1S/C(=N/N=C/c2ccc(-c3ccc(Cl)c([N+](=O)[O-])c3)o2)NC1=O (configuration not stated),41,n,n,n,n,n,n,n
Nc1ccccc1N1CCN(C(=O)c2ccccc2)CC1,108,n,n,n,n,n,n,n
CCNc1ncnc2c1cnn2C,n,n,n,n,n,n,x,x
CCCCCOc1ccc(/C=c2\sc3nc(=O)c(-c4ccccc4)nn3c2=O)cc1OC,n,n,n,n,n,n,x,x
CC(C)(C)OC(=O)N/N=C/c1cc(N=Nc2ccccc2)ccc1O,n,n,n,n,n,n,x,x
CCCCC/C=C\C/C=C\C/C=C\CCCCC(=O)O,n,x,n,n,x,x,x,x
CCn1nc(-c2ccccc2)c2nc3ccccc3nc21,101,n,88,n,n,n,137,140
Cc1ccccc1NC(=O)CSc1nnc(-c2ccco2)c(-c2ccco2)n1,52.4,n,n,n,n,87.4,35.0,86.2
Oc1ccc(-c2cn3c(n2)SCC3)cc1O,60,n,n,n,n,95,30,55
CCCCC1=CC2=C(c3ccco3)C(=O)C(C)(OC(=O)c3ccc(OC)cc3)C(=O)C2=CN1CCCCO (configuration not stated),89,x,79,42,n,n,n,n
COc1ccc2ccccc2c1C1CC(=O)N2CN(Cc3ccco3)CSC2=C1C#N (configuration not stated),n,n,n,n,n,n,x,x
CC(Oc1ccc2c3c(c(=O)oc2c1)CCC3)C(=O)NCCCn1ccnc1 (configuration not stated),n,x,n,n,x,x,x,x
CC(C)(C)OC(=O)NCCCC1=CC2=CC(=O)C(C)(OC(=O)C3CCCC3)C(=O)C2=CO1 (configuration not stated),74,x,65,79,x,x,48,66
COc1ccc(N(CC(=O)NC2CCCCCC2)S(=O)(=O)c2ccc(C)cc2)cc1OC,n,x,n,n,x,x,x,x
